From PubChem BioAssay (Tox21)
Where “and” joins values, the source holds several entries; their conditions need not be identical. Identical values can stand only once. Calls of active or inactive are those of the source. A call without a number means that no potency is given here. Unless noted, calls follow the shape of the dose curve; as a rule, active = well fitted curve in the direction sought with a large enough effect in the repeat runs; inconclusive = weak or mixed curves; inactive = no such curve, though single readings can be large; an effect the other way counts as inactive or inconclusive.

Legend:
[1] = qHTS assay for small molecule agonists of the p53 signaling pathway (AID 651631; calls by dose curve; also: nearly all actives have a fitted effect of over 15% in size; also: potency is read from the fitted curve at half-maximal effect)
Outline: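 Beta-lactamase reporter activity under p53 response elements was quantified in HCT-116 cells by FRET fluorescence, following 16 h incubation with test compounds at 37 °C and 2 h substrate development at room temperature.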

[2] = qHTS assay for small molecules that induce genotoxicity in human embryonic kidney cells expressing luciferase-tagged ATAD5 (AID 651632); also: nearly all actives have a fitted effect of over 15% in size; also: potency is read from the fitted curve at half-maximal effect
Outline: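 Concentration-response screen for ATAD5 upregulation in HEK293T luciferase reporter cells; 16 hr treatment at 37C, then luminescence after 30 min with Amplite at room temperature.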

[3] = qHTS assay for small molecule agonists of the p53 signaling pathway - cell viability (AID 651633; calls by dose curve;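 also: p53RE-bla HCT reporter cells with a stable beta-lactamase p53 reporter; nearly all actives have a fitted effect of over 30% in size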)
Outline: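 p53RE-bla cells, seeded at 4,000 per well and rested 5 h at 37 C/5% CO2, received compounds in DMSO for 16 h at 37 C. CellTiter-Glo was then added, and luminescence was read after 30 min at room temperature to gauge cytotoxicity.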

[4] = qHTS assay for small molecules that induce genotoxicity in human embryonic kidney cells expressing luciferase-tagged ATAD5 - cell viability (AID 651634; calls by dose curve; also: nearly all actives have a fitted effect of over 25% in size; also: potency is read from the fitted curve at half-maximal effect)
Outline: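 15.5 hr compound or vehicle exposure of HEK293T cells expressing luciferase-tagged ATAD5 at 37C; live-cell protease activity is read by fluorescence after 30 min of CellTiter-Fluor.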

[5] = qHTS assay for small molecule disruptors of the mitochondrial membrane potential - cell viability (AID 720634; calls by dose curve;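 also: human HepG2 liver cancer cells; nearly all actives have a fitted effect of over 20% in size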)
Outline: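 In this qHTS format, HepG2 cells plated overnight were pinned with compound, incubated 1 hr, and assayed for ATP luminescence with CellTiter-Glo after m-MPI dye addition.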

[6] = qHTS assay for small molecule disruptors of the mitochondrial membrane potential (AID 720635); also: potency is read from the fitted curve at half-maximal effect
Outline: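 HepG2 cells (2,000/well) attached overnight at 37C, then took compound for 1 hr at 37C, 5% CO2. Mito-MPS dye was added for 30 min; fluorescence was read at 490/535 nm (monomers) and 540/590 nm (aggregates).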

[7] = qHTS assay to test for compound auto fluorescence at 590 nm (red) in HepG2 cells (AID 720674)
Outline: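 Intrinsic compound fluorescence in the red window (Ex/Em 540/590 nm) is measured in attached HepG2 cells exposed for 1 hr, DMSO vehicle as baseline, benchmarked to Rose Bengal sodium.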

[8] = qHTS assay to test for compound auto fluorescence at 460 nm (blue) in HEK293 cells (AID 720678)
Outline: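 HEK293 cells (2,000/well, medium with 10% dialyzed FBS) attached 4-5 hr, then exposed to compound overnight at 37C, 5% CO2. Blue fluorescence read at 405/460 nm, with triamterene as reference fluorophore.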

[9] = qHTS assay to test for compound auto fluorescence at 590 nm (red) in HEK293 cells (AID 720679)
Outline: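 HEK293 cells (2,000/well, 10% dialyzed FBS) attached 4-5 hr, then dosed with compound or DMSO and incubated overnight at 37C, 5% CO2. Red fluorescence read at 540/590 nm, Rose Bengal sodium as reference fluorophore.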

[10] = qHTS assay to test for compound auto fluorescence at 535 nm (green) in HEK293 cells (AID 720680)
[11] = qHTS assay to test for compound auto fluorescence at 460 nm (blue) in HEK293 cell free culture (AID 720681)
Outline: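 Test compounds were pinned into cell-free culture medium (DMEM with 10% FBS) and fluorescence was read directly at Ex/Em 405/460 nm. Signals were expressed as fluorescence equivalents of triamterene, with DMSO vehicle as control.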

[12] = qHTS assay to test for compound auto fluorescence at 535 nm (green) in HEK293 cell free culture (AID 720682)
Outline: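 Each library compound, or DMSO control, is added by pintool to medium alone, comprising DMEM and 10% FBS. Emission at 535 nm following 485 nm excitation is quantified against fluorescein.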

[13] = qHTS assay to test for compound auto fluorescence at 590 nm (red) in HepG2 cell free culture (AID 720684)
Outline: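 Readout: intrinsic compound fluorescence at 590 nm emission after 540 nm excitation, scaled to Rose Bengal sodium. Matrix was cell-free MEM with 10% FBS; DMSO vehicle wells served as control.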

[14] = qHTS assay to test for compound auto fluorescence at 460 nm (blue) in HepG2 cell free culture (AID 720685)
Outline: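 Cell-free plates of MEM plus 10% FBS received 23 nL compound or DMSO vehicle; blue-channel (405/460 nm) intensity scored against triamterene as reference fluorophore.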

[15] = qHTS assay to test for compound auto fluorescence at 460 nm (blue) in HepG2 cells (AID 720687)
Outline: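 Cells (2,000/well in MEM with 10% FBS) attached overnight at 37 C, then were exposed to compound or DMSO for 1 hr at 37 C, 5% CO2. Fluorescence read at Ex/Em 405/460 nm, expressed as triamterene-equivalent signal.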

[16] = biological target: Glucocorticoid receptor (Homo sapiens) (UniProt P04150); assay: qHTS assay to identify small molecule agonists of the glucocorticoid receptor (GR) signaling pathway (AID 720691; active = well fitted activation curve with a large enough effect in the signal ratio in the repeat runs, not every such curve was filed as active; inconclusive = weak or mixed curves, or effect the other way; inactive = no such curve, though single readings can be large or run the other way; the % refers to the signal ratio; also: potency is read from the fitted curve at half-maximal effect); conditions: GR-bla HeLa, beta-lactamase reporter ratio, 18 h; activation: at 62.4 µM (top of the series)
Outline: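 Measures GR pathway activation through a GRE-beta-lactamase reporter stably integrated in HeLa cells, with 18 h compound treatment at 37 C and fluorescence detection using a FRET substrate.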

[17] = qHTS assay to test for compound auto fluorescence at 535 nm (green) in HepG2 cells (AID 720675)
[18] = qHTS assay to test for compound auto fluorescence at 590 nm (red) in HEK293 cell free culture (AID 720683)
Outline: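 Tox21 10K library compounds were pinned into cell-free DMEM with 10% FBS and fluorescence was read at excitation 540 nm. Activity is expressed as Rose Bengal sodium equivalency.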

[19] = qHTS assay to test for compound auto fluorescence at 535 nm (green) in HepG2 cell free culture (AID 720686)
[20] = biological target: Glucocorticoid receptor (Homo sapiens) (UniProt P04150); assay: qHTS assay to identify small molecule antagonists of the glucocorticoid receptor (GR) signaling pathway (AID 720692; active = well fitted inhibition curve with a large enough effect in the signal ratio in the repeat runs, not every such curve was filed as active; inconclusive = weak or mixed curves, or effect the other way; inactive = no such curve, though single readings can be large or run the other way; the % refers to the signal ratio)
Outline: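 Tox21 10K library screened in concentration-response for blockade of dexamethasone (5 nM final)-induced GRE-bla reporter activity in HeLa cells; 18 h treatment, fluorescence read.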

Glucocorticoid receptor (Homo sapiens), sequence (P04150 whole entry, looked up): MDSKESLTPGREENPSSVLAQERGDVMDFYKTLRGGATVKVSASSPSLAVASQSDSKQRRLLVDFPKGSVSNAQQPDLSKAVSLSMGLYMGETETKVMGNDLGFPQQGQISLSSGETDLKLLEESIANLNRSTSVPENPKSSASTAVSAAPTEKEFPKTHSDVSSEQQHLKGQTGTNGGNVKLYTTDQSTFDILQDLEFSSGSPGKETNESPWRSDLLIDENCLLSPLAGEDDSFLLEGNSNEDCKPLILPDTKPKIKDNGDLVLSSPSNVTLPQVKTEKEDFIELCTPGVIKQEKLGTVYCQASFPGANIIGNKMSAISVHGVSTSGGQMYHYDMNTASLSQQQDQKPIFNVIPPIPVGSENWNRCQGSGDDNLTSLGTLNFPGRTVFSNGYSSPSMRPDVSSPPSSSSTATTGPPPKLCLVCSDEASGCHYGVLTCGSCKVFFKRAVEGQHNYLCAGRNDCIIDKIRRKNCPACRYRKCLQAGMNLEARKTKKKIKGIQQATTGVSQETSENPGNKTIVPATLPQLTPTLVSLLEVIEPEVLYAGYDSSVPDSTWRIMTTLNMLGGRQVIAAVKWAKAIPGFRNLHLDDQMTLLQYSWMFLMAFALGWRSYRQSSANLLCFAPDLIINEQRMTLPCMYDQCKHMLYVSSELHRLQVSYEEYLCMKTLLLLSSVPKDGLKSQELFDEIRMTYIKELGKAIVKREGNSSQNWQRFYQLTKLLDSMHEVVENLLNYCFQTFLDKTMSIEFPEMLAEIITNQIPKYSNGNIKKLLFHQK

SMILES: CC(=O)[C@]1(O)Cc2c(O)c3c(c(O)c2[C@@H](O[C@H]2C[C@H](N)[C@H](O)[C@H](C)O2)C1)C(=O)c1c(O)cccc1C3=O
- Potency [1]: 944 nM (active) and 2.37 µM (active)
- Potency [2]: 750 nM (active) and 944 nM (active)
- Potency [3]: inactive
- Potency [4]: 10.6 µM (active) and 11.9 µM (active)
- Potency [5]: inactive
- Potency [6]: 441 nM (active) and 5.31 µM (active)
- Potency [7]: inactive
- Potency [8]: inactive
- Potency [9]: inactive
- Potency [10]: inactive
- Potency [11]: inactive
- Potency [12]: inactive
- Potency [13]: inactive
- outcome [14]: inactive
- outcome [15]: inactive
- Potency [16]: 10.7 µM [inconclusive] (active) and 23.9 µM [inconclusive] (active)

SMILES: CC(C)CN(C[C@@H](O)[C@H](Cc1ccccc1)NC(=O)O[C@@H]1CCOC1)S(=O)(=O)c1ccc(N)cc1
- Potency [1]: inactive
- Potency [2]: inactive
- Potency [3]: inactive
- Potency [4]: inactive
- Potency [5]: inactive
- Potency [6]: inactive
- Potency [17]: inactive
- Potency [8]: inactive
- Potency [10]: inactive
- Potency [11]: inactive
- Potency [12]: inactive
- Potency [18]: inactive
- outcome [14]: inactive
- Potency [19]: inactive
- outcome [15]: inactive
- Potency [16]: inactive

SMILES: NC[C@@H]1O[C@H](O[C@H]2[C@@H](O)[C@H](O[C@@H]3[C@@H](O)[C@H](N)C[C@H](N)[C@H]3O[C@H]3O[C@H](CO)[C@@H](O)[C@H](O)[C@H]3N)O[C@@H]2CO)[C@H](N)[C@@H](O)[C@@H]1O
- Potency [1]: inactive
- Potency [2]: inactive
- Potency [3]: inactive
- Potency [4]: inactive
- Potency [5]: inactive
- Potency [6]: inactive
- Potency [7]: inactive
- Potency [17]: inactive
- Potency [9]: inactive
- Potency [10]: inactive
- Potency [11]: inactive
- Potency [12]: inactive
- Potency [18]: inactive
- Potency [13]: inactive
- outcome [14]: inactive
- Potency [19]: inactive
- outcome [15]: inactive
- Potency [16]: inactive
- Potency [20]: inactive

SMILES: CCOC(=O)Nc1ccc2c(c1)N(C(=O)CN(C)C)c1ccccc1CC2
- Potency [1]: inactive
- Potency [2]: inactive
- Potency [3]: inactive
- Potency [4]: inactive
- Potency [5]: inactive
- Potency [7]: inactive
- Potency [17]: inactive
- Potency [8]: inactive
- Potency [9]: inactive
- Potency [10]: inactive
- Potency [11]: inactive
- Potency [12]: inactive
- Potency [18]: inactive
- Potency [13]: inactive
- outcome [14]: inactive
- Potency [19]: inactive
- outcome [15]: inactive

SMILES: NCCC[C@H](N)C(=O)O
- Potency [1]: inactive
- Potency [2]: inactive
- Potency [3]: inactive
- Potency [4]: inactive
- Potency [5]: inactive
- Potency [6]: inactive
- Potency [17]: inactive
- Potency [8]: inactive
- Potency [9]: inactive
- Potency [10]: inactive
- Potency [11]: inactive
- Potency [12]: inactive
- Potency [18]: inactive
- Potency [13]: inactive
- outcome [14]: inactive
- Potency [19]: inactive
- outcome [15]: inactive

SMILES: CO[C@H]1C[C@H](O[C@H]2[C@H](C)[C@@H](O[C@@H]3O[C@H](C)C[C@H](N(C)C)[C@H]3OC(C)=O)[C@@H](C)C[C@]3(CO3)C(=O)[C@H](C)[C@@H](OC(C)=O)[C@@H](C)[C@@H](C)OC(=O)[C@@H]2C)O[C@@H](C)[C@@H]1OC(C)=O
- Potency [1]: inactive
- Potency [2]: inactive
- Potency [3]: inactive
- Potency [4]: inactive
- Potency [5]: inactive
- Potency [7]: inactive
- Potency [17]: inactive
- Potency [8]: inactive
- Potency [9]: inactive
- Potency [10]: inactive
- Potency [11]: inactive
- Potency [12]: inactive
- Potency [18]: inactive
- Potency [13]: inactive
- outcome [14]: inactive
- Potency [19]: inactive
- outcome [15]: inactive

SMILES: CO[C@H]1O[C@@H]2O[C@@]3(C)CC[C@H]4[C@H](C)CC[C@@H]([C@H]1C)[C@@]24OO3
- Potency [1]: inactive
- Potency [2]: inactive
- Potency [3]: inactive
- Potency [4]: inactive
- Potency [5]: inactive
- Potency [6]: inactive
- Potency [7]: inactive
- Potency [17]: inactive
- Potency [9]: inactive
- Potency [10]: inactive
- Potency [11]: inactive
- Potency [12]: inactive
- Potency [18]: inactive
- Potency [13]: inactive
- outcome [14]: inactive
- Potency [19]: inactive
- outcome [15]: inactive
- Potency [16]: inactive
- Potency [20]: inactive

SMILES: CC(O)CN(C)C (stereo not drawn)
- Potency [1]: inactive
- Potency [2]: inactive
- Potency [3]: inactive
- Potency [4]: inactive
- Potency [5]: inactive
- Potency [7]: inactive
- Potency [17]: inactive
- Potency [8]: inactive
- Potency [9]: inactive
- Potency [10]: inactive
- Potency [11]: inactive
- Potency [12]: inactive
- Potency [18]: inactive
- Potency [13]: inactive
- outcome [14]: inactive
- Potency [19]: inactive
- outcome [15]: inactive

SMILES: N[C@@H](C(=O)N[C@@H]1C(=O)N2C(C(=O)O)=C(Cl)CC[C@H]12)c1ccccc1
- Potency [1]: inactive
- Potency [2]: inactive
- Potency [3]: inactive
- Potency [4]: inactive
- Potency [5]: inactive
- Potency [6]: inactive
- Potency [7]: inactive
- Potency [17]: inactive
- Potency [9]: inactive
- Potency [10]: inactive
- Potency [11]: inactive
- Potency [12]: inactive
- Potency [18]: inactive
- outcome [14]: inactive
- Potency [19]: inactive
- Potency [16]: 21.3 µM (active)

SMILES: Cn1nnnc1SCC1=C(C(=O)O)N2C(=O)[C@@H](NC(=O)[C@H](O)c3ccccc3)[C@H]2SC1
- Potency [1]: inactive
- Potency [2]: inactive
- Potency [3]: inactive
- Potency [4]: inactive
- Potency [5]: inactive
- Potency [6]: inactive
- Potency [17]: inactive
- Potency [8]: inactive
- Potency [9]: inactive
- Potency [10]: inactive
- Potency [11]: inactive
- Potency [12]: inactive
- Potency [18]: inactive
- Potency [13]: inactive
- outcome [14]: inactive
- Potency [19]: inactive
- outcome [15]: inactive
- Potency [16]: inactive
- Potency [20]: inactive
